Experiment [1] can be described thus: qHTS assay to identify small molecule agonists of the peroxisome proliferator-activated receptor delta (PPARd) signaling pathway - cell viability counter screen (AID 743211). Further: nearly all actives have a fitted effect of over 55% in size. In outline:
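PPARd-bla HEK293H cells (UAS-beta-lactamase reporter) were treated with compounds for 17 h at 37 C. Viability was then read in the same wells by CellTiter-Glo luminescence after 30 min at room temperature.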
(In qHTS, concentration-response curves come from the screen itself.)

Experiment [2] concerns the target Peroxisome proliferator-activated receptor delta (Homo sapiens) (UniProt Q03181). The experiment in a line: qHTS assay to identify small molecule agonists of the peroxisome proliferator-activated receptor delta (PPARd) signaling pathway (AID 743212; calls by dose curve). In a few lines: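 HEK293H UAS-bla reporter cells, human PPARd system; compounds delivered in DMSO after 5 h plating, then at 37 C. Beta-lactamase FRET read, 2 h RT substrate step.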

The nature of experiment [3]: qHTS assay to identify small molecule antagonists of the peroxisome proliferator-activated receptor delta (PPARd) signaling pathway - cell viability counter screen (AID 743213). Further: nearly all actives have a fitted effect of over 50% in size. In a few lines: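 Viability counter-screen, qHTS format: PPARd-bla HEK293H, L165041 300 nM final, 17 h compound exposure at 37 C, CellTiter-Glo luminescence after 30 min RT.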
Experiment [4] addresses Peroxisome proliferator-activated receptor delta (Homo sapiens) (UniProt Q03181). The experiment in a line: qHTS assay to identify small molecule antagonists of the peroxisome proliferator-activated receptor delta (PPARd) signaling pathway (AID 743215; active means well fitted inhibition curve with a large enough effect in the signal ratio in the repeat runs, not every such curve was filed as active; the % refers to the signal ratio;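 further: cells stimulated with agonist L165041 at 300 nM final during compound exposure; series mostly up to about 62 µM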). In a few lines:
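Read-out is beta-lactamase FRET fluorescence, measured 2 h after substrate addition at room temperature. Beforehand, UAS-bla HEK293H cells carrying the PPARd reporter were exposed to compounds with L165041 at 300 nM final for 17 h at 37 C.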

Experiment [5] in a line: qHTS assay to identify small molecule agonists of the farnesoid-X-receptor (FXR) signaling pathway - cell viability counter screen (AID 743218). Further: nearly all actives have a fitted effect of over 45% in size. In a few lines: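 HEK 293T FXR-bla cells; 5 h pre-incubation, 16 h compound exposure at 37 C; LiveBLAzer substrate 2 h RT, then CellTiter-Glo 30 min RT, luminescence.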
A short description of experiment [6]: qHTS assay to identify small molecule antagonists of the farnesoid-X-receptor (FXR) signaling pathway - cell viability counter screen (AID 743221; active means well fitted cell-killing curve with a large enough effect in the repeat runs, not every such curve was filed as active; further: nearly all actives have a fitted effect of over 50% in size). In outline: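 FXR-UAS-bla HEK 293T cells were treated with test compounds plus chenodeoxycholic acid (50 uM final) for 16 h at 37 C. Cell viability in the same wells was then read as CellTiter-Glo luminescence after 30 min at room temperature.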

Experiment [7] concerns the target Vitamin D3 receptor (Homo sapiens) (UniProt P11473). The experiment in a line: qHTS assay to identify small molecule agonists of the vitamin D receptor (VDR) signaling pathway (AID 743222; calls by dose curve). In outline:
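VDR-bla cells, 2,000/well; 4 h preincubation 37C; cpd (DMSO) 16 h; LiveBLAzer B/G substrate 2 h RT; fluorescence intensity read.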

Experiment [8] shares this target. The experiment in a line: qHTS assay to identify small molecule antagonists of the vitamin D receptor (VDR) signaling pathway (AID 743223; active means well fitted inhibition curve with a large enough effect in the signal ratio in the repeat runs, not every such curve was filed as active; the % refers to the signal ratio). In outline:
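VDR-bla cells were plated, incubated 4 h at 37C, then given compound and 1alpha,25-dihydroxyvitamin D3 (3 nM final). After 16 h at 37C, LiveBLAzer B/G FRET substrate was added for 2 h at room temperature and fluorescence read.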

The nature of experiment [9]: qHTS assay to identify small molecule antagonists of the vitamin D receptor (VDR) signaling pathway - cell viability counter screen (AID 743225). Further: nearly all actives have a fitted effect of over 50% in size. In a few lines:
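VDR-bla HEK 293T cells, 4 h pre-incubation at 37C, then compound plus 1-alpha,25-dihydroxyvitamin D3 (3 nM final) for 16 h. After the beta-lactamase FRET read, CellTiter-Glo was added to the same wells; luminescence after 30 min at room temperature.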

A short description of experiment [10]: qHTS assay to identify small molecule agonists of the NFkB signaling pathway - cell viability counter screen (AID 1159515; calls by dose curve; further: series mostly up to about 61 µM; nearly all actives have a fitted effect of over 55% in size). In a few lines:
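Luminescence from CellTiter-Glo (30 min, room temperature) gives viability, measured in the same wells as the beta-lactamase reporter read. Cells were NFkB-bla ME-180, 2,000 per well, treated 5 hr with compounds.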

The nature of experiment [11]: qHTS assay to identify small molecule agonists of the endoplasmic reticulum stress response signaling pathway (AID 1159516; active means well fitted activation curve with a large enough effect in the signal ratio in the repeat runs, not every such curve was filed as active; the % refers to the signal ratio). In outline:
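Read-out is beta-lactamase cleavage of a FRET substrate (405 nm excitation; 460 and 530 nm emissions) in ESRE-bla HeLa cells after a 5 hr compound exposure at 37 C. Substrate incubation ran 2 hr at room temperature.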

Experiment [12] is described as follows: qHTS assay to identify small molecule agonists of the endoplasmic reticulum stress response signaling pathway - cell viability counter screen (AID 1159517; calls by dose curve;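 further: HeLa cells carrying an ER stress response element beta-lactamase reporter; series mostly up to about 61 µM; nearly all actives have a fitted effect of over 50% in size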). In outline: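 Cells, HeLa ESRE-bla; density, 1,500/well; dosing, 5 hr at 37 C, 5% CO2; readout, CellTiter-Glo luminescence after 30 min RT.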
Experiment [13] concerns the target Nuclear receptor ROR-gamma (Homo sapiens) (UniProt P51449). The experiment in a line: qHTS assay to identify small molecule antagonists of the retinoid-related orphan receptor gamma (ROR-gamma) signaling pathway (AID 1159521). In a few lines: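 Tet-on RORγ CHO cells carrying a ROR response element–luciferase reporter were pretreated with compounds for 2 h, then induced with 1 uM (final) doxycycline hyclate for 16 h at 37 C. Antagonism was read as decreased ONE-Glo luminescence.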

Experiment [14] is described as follows: qHTS assay to identify small molecule agonists of the AP-1 signaling pathway (AID 1159526; calls by dose curve).
Experiment [15] has as its target Retinoic acid receptor RXR-alpha (Homo sapiens) (UniProt P19793). The experiment in a line: qHTS assay to identify small molecule agonists of the RXR signaling pathway (AID 1159527; calls by dose curve; further: nearly all actives have a fitted effect of over 35% in size; further: potency means the concentration at half of the fitted maximal effect). In outline: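 GeneBLAzer RXR-alpha-UAS-bla HEK 293T cells in medium with 2% charcoal-stripped FBS, pre-incubated 5 hr at 37 C, then exposed to compounds 16 hr. Beta-lactamase reporter read by FRET substrate, 2 hr room temperature, 460/530 nm emission.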

Experiment [16] addresses Bile acid receptor (Homo sapiens) (UniProt Q96RI1). The experiment is described as follows: qHTS assay to identify small molecule antagonists of the farnesoid-X-receptor (FXR) signaling pathway (AID 743217; active means well fitted inhibition curve with a large enough effect in the signal ratio in the repeat runs, not every such curve was filed as active; the % refers to the signal ratio). In a few lines: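 HEK 293T FXR-UAS-bla, 5000 cells/well; compound + CDCA 50 uM final; 16 h, 37 °C; B/G FRET substrate 2 h RT; fluorescence.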
Experiment [17] shares this target. The experiment is described as follows: qHTS assay to identify small molecule agonists of the farnesoid-X-receptor (FXR) signaling pathway (AID 743220; active means well fitted activation curve with a large enough effect in the signal ratio in the repeat runs, not every such curve was filed as active; the % refers to the signal ratio). In outline: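 Beta-lactamase reporter under UAS control in GeneBLAzer FXR HEK 293T cells (5000/well) measured with LiveBLAzer FRET substrate after 2 h at room temperature. Compound exposure lasted 16 h at 37C.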

Experiment [18] is described as follows: qHTS assay to identify small molecule agonists of the vitamin D receptor (VDR) signaling pathway - cell viability counter screen (AID 743224). In outline: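 Luminescence from CellTiter-Glo, read after 30 min at room temperature, reports viability of VDR-bla cells treated with compounds for 16 h at 37C in the wells used for the beta-lactamase FRET read.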

Experiment [19] can be described thus: qHTS assay to identify small molecule antagonists of the retinoid-related orphan receptor gamma (ROR-gamma) signaling pathway - cell viability counter screen (AID 1159520). Further: nearly all actives have a fitted effect of over 50% in size. In a few lines:
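Cytotoxicity was read from cellular ATP (CellTiter-Glo luminescence) after 16 hr at 37 C with 1 uM doxycycline induction. The inducer was added 2 hr after compound transfer to Tet-on ROR gamma CHO cells.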

Experiment [20] can be described thus: qHTS assay to identify small molecule agonists of the AP-1 signaling pathway - cell viability counter screen (AID 1159525; calls by dose curve; further: nearly all actives have a fitted effect of over 55% in size). In outline: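 Luminescent ATP readout (Cell Titer Glo, 30 min RT), normalised to DMSO and tetra n-octyl ammonium bromide controls. Cells were ME-180 AP-1-bla in 0.5% dialyzed FBS Opti-MEM, with a 5 h, 37 °C compound exposure.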

Inconclusive results are not listed. A number with no mark means an inactive call. Activity calls are given as the source filed them. Unless noted, the call rests on the fitted dose curve; in most records, active means well fitted curve in the direction sought with a large enough effect in the repeat runs; inconclusive means weak or mixed curves; inactive means no such curve, though single readings can be large; an effect the other way counts as inactive or inconclusive.

Sequence of Retinoic acid receptor RXR-alpha (Homo sapiens) (P19793 whole entry, looked up): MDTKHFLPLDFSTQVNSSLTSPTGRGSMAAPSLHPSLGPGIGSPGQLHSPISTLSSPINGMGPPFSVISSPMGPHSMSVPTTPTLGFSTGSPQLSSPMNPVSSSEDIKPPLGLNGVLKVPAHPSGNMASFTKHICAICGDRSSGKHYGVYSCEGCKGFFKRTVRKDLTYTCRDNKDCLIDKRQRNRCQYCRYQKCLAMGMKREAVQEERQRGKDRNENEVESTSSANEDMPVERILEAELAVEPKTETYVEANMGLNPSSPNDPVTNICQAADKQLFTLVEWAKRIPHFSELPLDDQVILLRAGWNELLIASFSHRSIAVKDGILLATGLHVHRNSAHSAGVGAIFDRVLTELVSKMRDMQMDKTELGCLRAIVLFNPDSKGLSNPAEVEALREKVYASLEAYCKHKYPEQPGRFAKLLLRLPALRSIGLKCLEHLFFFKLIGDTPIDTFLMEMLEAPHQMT
Sequence of Vitamin D3 receptor (Homo sapiens) (P11473 whole entry, looked up): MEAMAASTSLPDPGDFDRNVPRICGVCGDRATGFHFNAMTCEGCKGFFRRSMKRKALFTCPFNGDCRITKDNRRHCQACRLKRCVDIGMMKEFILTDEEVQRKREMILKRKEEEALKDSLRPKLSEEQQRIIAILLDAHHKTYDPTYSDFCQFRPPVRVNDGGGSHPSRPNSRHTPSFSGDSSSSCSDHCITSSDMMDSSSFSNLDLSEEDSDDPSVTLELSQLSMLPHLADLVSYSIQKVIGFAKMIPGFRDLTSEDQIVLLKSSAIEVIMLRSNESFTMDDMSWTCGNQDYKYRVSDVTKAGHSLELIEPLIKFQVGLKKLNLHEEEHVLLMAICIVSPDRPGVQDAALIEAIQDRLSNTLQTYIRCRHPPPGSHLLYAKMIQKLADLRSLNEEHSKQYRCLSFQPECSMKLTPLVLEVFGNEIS
Sequence of Bile acid receptor (Homo sapiens) (Q96RI1 whole entry, looked up): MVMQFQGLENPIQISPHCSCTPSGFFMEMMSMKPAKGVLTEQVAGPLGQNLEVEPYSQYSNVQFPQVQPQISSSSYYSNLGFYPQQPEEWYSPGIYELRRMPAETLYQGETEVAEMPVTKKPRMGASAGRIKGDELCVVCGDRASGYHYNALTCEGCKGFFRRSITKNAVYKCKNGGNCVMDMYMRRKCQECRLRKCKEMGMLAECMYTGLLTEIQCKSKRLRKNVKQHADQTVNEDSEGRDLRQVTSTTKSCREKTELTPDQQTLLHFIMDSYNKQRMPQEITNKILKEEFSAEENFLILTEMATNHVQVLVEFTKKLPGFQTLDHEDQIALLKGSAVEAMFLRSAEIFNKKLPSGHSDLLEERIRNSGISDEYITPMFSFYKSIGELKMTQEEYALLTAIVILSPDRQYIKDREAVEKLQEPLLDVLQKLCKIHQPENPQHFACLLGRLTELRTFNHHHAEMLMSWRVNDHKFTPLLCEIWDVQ
Sequence of Peroxisome proliferator-activated receptor delta (Homo sapiens) (Q03181 whole entry, looked up): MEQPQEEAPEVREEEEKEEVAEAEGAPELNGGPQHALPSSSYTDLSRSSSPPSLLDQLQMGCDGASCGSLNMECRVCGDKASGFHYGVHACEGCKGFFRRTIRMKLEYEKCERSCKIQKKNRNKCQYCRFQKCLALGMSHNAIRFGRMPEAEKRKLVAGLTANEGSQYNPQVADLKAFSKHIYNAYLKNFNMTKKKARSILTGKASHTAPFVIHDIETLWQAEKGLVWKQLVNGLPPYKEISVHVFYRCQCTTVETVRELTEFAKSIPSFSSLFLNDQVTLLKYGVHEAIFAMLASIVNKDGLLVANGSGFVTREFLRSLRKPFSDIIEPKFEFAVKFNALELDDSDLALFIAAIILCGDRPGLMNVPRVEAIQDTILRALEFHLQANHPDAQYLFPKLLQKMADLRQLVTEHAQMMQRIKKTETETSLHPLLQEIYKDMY

For `C1=Cc2ccccc2C1`, the Potency result in [1], in experiment [3], in experiment [5], in experiment [6], in experiment [8] and in [9] was “inactive” each time. Besides, the Potency entry in experiment [10], in [11], in [13], in [14] and in experiment [15] was “inactive” throughout. Also, the compound was called inactive in experiment [2], in experiment [4], in [7] and in [12].
With `O=C(NS(=O)(=O)/C=C/c1cccs1)c1ccc(F)cc1Br`, the Potency result in [1], in experiment [3], in experiment [5], in experiment [6], in experiment [8] and in [18] was “inactive” each time. In addition, the Potency entry in [9], in experiment [10], in [19], in experiment [13], in experiment [20] and in [14] was “inactive” in each case. Moreover, the call in [2], in experiment [16], in [17], in [7] and in experiment [12] was inactive.
For the compound `CCN(CC)C(C)CN1c2ccccc2Sc2ccccc21` (centres undefined), the Potency entry in [1], in experiment [3], in experiment [5], in [6], in experiment [8] and in [18] was “inactive” in each case. Besides, the Potency entry in experiment [10], in experiment [19], in experiment [13] and in [15] was “inactive” each time. Further, the compound was classed as inactive in [4], in experiment [7] and in experiment [12].
On to `CCOc1nc2cccc(C(=O)O)c2n1Cc1ccc(-c2ccccc2-c2nn[nH]n2)cc1`, for which the Potency result in experiment [1], in experiment [3], in [6], in experiment [9], in [10] and in [19] was “inactive” in each case. Also, the Potency result in experiment [13], in experiment [20] and in [14] was “inactive” each time. Moreover, the result in experiment [2] and in [12] was inactive.
In the case of `Cc1ccccc1N=Nc1ccc(N=Nc2c(O)ccc3ccccc23)c(C)c1`, the Potency result in [1], in experiment [3], in experiment [5], in [6], in experiment [9] and in [10] was “inactive” throughout. Further, the Potency result in experiment [19], in [13], in experiment [20] and in [14] was “inactive” throughout. In addition, the compound was called inactive in experiment [2], in experiment [4] and in [12].
`Cc1occc1S`: the Potency entry in [1], in experiment [3], in experiment [5], in experiment [6], in [8] and in experiment [9] was “inactive” in each case. Besides, the Potency entry in [10], in [11], in experiment [13] and in experiment [20] was “inactive” each time. The outcome in experiment [2], in experiment [4], in [7] and in experiment [12] was inactive.
`N#Cc1c(F)cccc1F`: the Potency result in experiment [1], in experiment [3], in experiment [5], in experiment [18], in experiment [9] and in experiment [10] was “inactive” in each case. In addition, the Potency result in [19], in experiment [13], in experiment [20] and in experiment [14] was “inactive” each time. In addition, the result in [2], in experiment [4], in [16], in experiment [17] and in experiment [12] was inactive.
Take `CC(=O)c1c(C)c([N+](=O)[O-])c(C(C)(C)C)c([N+](=O)[O-])c1C`: the Potency result in experiment [1], in experiment [3], in [5], in experiment [6], in experiment [18] and in experiment [9] was “inactive” throughout. In addition, the Potency entry in experiment [10], in experiment [19], in experiment [13], in [20] and in [14] was “inactive” in each case. Also, the compound was classed as inactive in [2], in experiment [4], in experiment [17], in experiment [7] and in experiment [12]. Besides, the Potency in experiment [15] is 21.9 µM (active).
As for `CCCCCC(CO)CCC` (centres undefined), the Potency entry in [1], in experiment [5], in experiment [6], in [8], in [18] and in experiment [9] was “inactive” each time. Also, the Potency result in experiment [10], in [19], in [13], in [20] and in experiment [14] was “inactive” in each case. Besides, the outcome in experiment [4], in [7] and in [12] was inactive.
